These results are taken from PubChem BioAssay (NCI).

This is part of a sample that, as a whole, favours compounds with a hit. Of some 79,000 tested, about 15% had one in any assay. Values without a mark were called inactive. Active and inactive are the calls of the source. Rule as the data show it: active = growth inhibition above about 70%; inactive = the rest.

Assay [1] in a line: NCI Yeast Anticancer Drug Screen. Data for the rad50 strain (AID 155).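 Also: 0% = growth of vehicle-only cultures of the same strain.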 As to conditions: S. cerevisiae rad50 strain growth inhibition, active compounds read high. In a few lines: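 Vehicle-treated cultures provide the reference for the growth inhibition reported for compound-exposed, repair-deficient yeast.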
Assay [2] in a line: NCI Yeast Anticancer Drug Screen. Data for the mec2-1 strain (AID 157). As to conditions: S. cerevisiae mec2-1 strain, active compounds read high. In a few lines:
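Test agents were screened against the mec2-1 yeast strain, with defined DNA repair or cell cycle alteration. Growth was scored as inhibition against vehicle-only controls.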

The nature of assay [3]: NCI Yeast Anticancer Drug Screen. Data for the sgs1 mgt1 strain (AID 161).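 Also: 0% = growth of cultures given vehicle only.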 As to conditions: S. cerevisiae sgs1 mgt1 strain, active compounds read high. In a few lines: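 Mutant yeast exposed to compound; growth scored against vehicle-only wells.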
Assay [4] is described as follows: NCI Yeast Anticancer Drug Screen. Data for the cln2 rad14 strain (AID 165).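 Also: 0% = growth equal to vehicle treated cultures.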 The following applies: S. cerevisiae cln2 rad14 strain, active compounds read high. In a few lines:
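Growth of compound-exposed yeast (cln2 rad14 genotype) measured and expressed as inhibition relative to vehicle.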

The nature of assay [5]: NCI Yeast Anticancer Drug Screen. Data for the bub3 strain (AID 167). As to conditions: S. cerevisiae bub3 mutant strain, active compounds read high. In a few lines: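 Mutant yeast screening strain plus compound; vehicle-treated cultures serve as the 0% inhibition reference.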
Assay [6] is described as follows: NCI Yeast Anticancer Drug Screen. Data for the mlh1 rad18 strain (AID 175). The following applies: S. cerevisiae mlh1 rad18 strain growth inhibition, active compounds read high. The procedure, abridged: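 In this whole-cell yeast screen, a strain with altered DNA damage repair is challenged with compound, and its growth is measured against matched vehicle-treated controls.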

The mark [7] stands for this setting: at 5.0 µM (retest, dose inferred, filed as 0.5).
Where [8] appears, read: at 50.0 µM (retest, dose inferred, filed as 5.0).

For the compound `O=NNc1ccc(Sc2ccc3ccccc3c2)cn1`, the growth inhibition in assay [1] (setting [7]) is 21%; in assay [1] (setting [8]), 41%; in assay [1] (at 50.0 µM), 21.5%; in assay [2] (setting [7]) it was 24%; in assay [2] (setting [8]) it was 36%; in assay [2] (at 50.0 µM), 12.2%. In addition, the growth inhibition in assay [3] (setting [7]) is 20%; in assay [3] (setting [8]) it was 27%; in assay [3] (at 50.0 µM), 19.1%; in assay [4] (setting [7]), 32%; in assay [4] (setting [8]) it was 43%; in assay [4] (at 50.0 µM), 24.8%. Further, the growth inhibition in assay [5] (setting [7]) is 30%; in assay [5] (setting [8]), 37%; in assay [5] (at 50.0 µM), 35%; in assay [6] (setting [7]), 25%; in assay [6] (setting [8]) it was 47%; in assay [6] (at 50.0 µM) it was 51.5%.
For `CCOC(=O)N1c2ccc3ccccc3c2C=CC1C#N` (configuration not stated), the growth inhibition in assay [1] (setting [7]) is 0%; in assay [1] (setting [8]), 6%; in assay [1] (at 50.0 µM), 96.5% (active); in assay [2] (setting [7]), -12%; in assay [2] (setting [8]) it was -5%; in assay [2] (at 50.0 µM), 97.3% (active). In addition, the growth inhibition in assay [3] (setting [7]) is -1%; in assay [3] (setting [8]), 14%; in assay [3] (at 50.0 µM) it was 96.6% (active); in assay [4] (setting [7]) it was -11%; in assay [4] (setting [8]), 7%; in assay [4] (at 50.0 µM), 95.5% (active). Further, the growth inhibition in assay [5] (setting [7]) was -18%; in assay [5] (setting [8]), -20%; in assay [5] (at 50.0 µM), 86.3% (active); in assay [6] (setting [7]) it was -2%; in assay [6] (setting [8]), -6%; in assay [6] (at 50.0 µM), 94.7% (active).
For the compound `NC1=NC(c2ccccc2)CC(c2cc(Cl)cc(Br)c2O)=N1` (configuration not stated), the growth inhibition was 0% in assay [1] (setting [7]); 25% in assay [1] (setting [8]); 35.1% in assay [1] (at 50.0 µM); -3% in assay [2] (setting [7]); 19% in assay [2] (setting [8]); 13.4% in assay [2] (at 50.0 µM). Moreover, the growth inhibition in assay [3] (setting [7]) is -1%; in assay [3] (setting [8]), 42%; in assay [3] (at 50.0 µM), 10.7%; in assay [4] (setting [7]) it was 0%; in assay [4] (setting [8]), 22%; in assay [4] (at 50.0 µM), 16.2%. The growth inhibition in assay [5] (setting [7]) was -1%; in assay [5] (setting [8]), 34%; in assay [5] (at 50.0 µM), -0.8%; in assay [6] (setting [7]), -3%; in assay [6] (setting [8]), 46%; in assay [6] (at 50.0 µM), 28.9%.
Consider `COC(=O)c1ccc2c(c1)CC1(C2)Cc2ccccc2C1=O` (configuration not stated), for which the growth inhibition in assay [1] (setting [7]) was 14%; in assay [1] (setting [8]) it was 88% (active); in assay [1] (at 50.0 µM), 68%; in assay [2] (setting [7]) it was -20%; in assay [2] (setting [8]), 92% (active); in assay [2] (at 50.0 µM) it was 77% (active). Further, the growth inhibition in assay [3] (setting [7]) was -4%; in assay [3] (setting [8]), 84% (active); in assay [3] (at 50.0 µM), 83.5% (active); in assay [4] (setting [7]), -37%; in assay [4] (setting [8]) it was 64%; in assay [4] (at 50.0 µM), 57.5%. Besides, the growth inhibition in assay [5] (setting [7]) is 6%; in assay [5] (setting [8]), 98% (active); in assay [5] (at 50.0 µM) it was 87.1% (active); in assay [6] (setting [7]), -17%; in assay [6] (setting [8]), 94% (active); in assay [6] (at 50.0 µM), 79.5% (active).
With `CCN(C(C)=O)c1cnc(/C=N/NC(N)=S)c2ccccc12`, the growth inhibition in assay [1] (setting [7]) was 13%; in assay [1] (setting [8]), 47%; in assay [1] (at 50.0 µM) it was 66.6%; in assay [2] (setting [7]) it was 11%; in assay [2] (setting [8]), 47%; in assay [2] (at 50.0 µM) it was 76.9% (active). The growth inhibition was 18% in assay [3] (setting [7]); 71% (active) in assay [3] (setting [8]); 28.9% in assay [3] (at 50.0 µM); -13% in assay [4] (setting [7]); 57% in assay [4] (setting [8]); 61.3% in assay [4] (at 50.0 µM). Moreover, the growth inhibition in assay [5] (setting [7]) was 21%; in assay [5] (setting [8]), 71% (active); in assay [5] (at 50.0 µM) it was 60.4%; in assay [6] (setting [7]), 11%; in assay [6] (setting [8]), 57%; in assay [6] (at 50.0 µM), 31.5%.
Take `CC(/C=C/c1ccc(Cl)cc1)=N\NC(N)=S`: the growth inhibition in assay [1] (setting [7]) was 11%; in assay [1] (setting [8]), 44%; in assay [1] (at 50.0 µM), 68.2%; in assay [2] (setting [7]), -1%; in assay [2] (setting [8]), 29%; in assay [2] (at 50.0 µM), 69%. The growth inhibition in assay [3] (setting [7]) was 1%; in assay [3] (setting [8]), 59%; in assay [3] (at 50.0 µM) it was 49.4%; in assay [4] (setting [7]), 12%; in assay [4] (setting [8]), 32%; in assay [4] (at 50.0 µM) it was 47.1%. Besides, the growth inhibition in assay [5] (setting [7]) is 1%; in assay [5] (setting [8]), 38%; in assay [5] (at 50.0 µM), 50%; in assay [6] (setting [7]), 16%; in assay [6] (setting [8]) it was 54%; in assay [6] (at 50.0 µM) it was 60.5%.
Take `O=C1c2ccccc2C(O)(c2ccccc2)c2c(Cl)cccc21` (configuration not stated): the growth inhibition in assay [1] (setting [7]) is -1%; in assay [1] (setting [8]) it was 27%; in assay [1] (at 50.0 µM), 82.6% (active); in assay [2] (setting [7]), -6%; in assay [2] (setting [8]), 26%; in assay [2] (at 50.0 µM), 90.7% (active). Further, the growth inhibition in assay [3] (setting [7]) is 0%; in assay [3] (setting [8]) it was 28%; in assay [3] (at 50.0 µM), 80.8% (active); in assay [4] (setting [7]), 1%; in assay [4] (setting [8]), 21%; in assay [4] (at 50.0 µM), 75.2% (active). Also, the growth inhibition is -5% in assay [5] (setting [7]); 14% in assay [5] (setting [8]); 80% (active) in assay [5] (at 50.0 µM); -12% in assay [6] (setting [7]); 41% in assay [6] (setting [8]); 96.7% (active) in assay [6] (at 50.0 µM).
`COc1cc2c(cc1O)-c1c(cnn1-c1ccccc1)CCC2`: the growth inhibition was -7% in assay [1] (setting [7]); 85% (active) in assay [1] (setting [8]); 95.5% (active) in assay [1] (at 50.0 µM); -5% in assay [2] (setting [7]); 93% (active) in assay [2] (setting [8]); 96% (active) in assay [2] (at 50.0 µM). In addition, the growth inhibition in assay [3] (setting [7]) is 2%; in assay [3] (setting [8]), 88% (active); in assay [3] (at 50.0 µM) it was 97.4% (active); in assay [4] (setting [7]) it was -17%; in assay [4] (setting [8]) it was 88% (active); in assay [4] (at 50.0 µM) it was 55%. In addition, the growth inhibition in assay [5] (setting [7]) is -7%; in assay [5] (setting [8]), 86% (active); in assay [5] (at 50.0 µM), 93.3% (active); in assay [6] (setting [7]), -8%; in assay [6] (setting [8]), 92% (active); in assay [6] (at 50.0 µM) it was 97.6% (active).
For `Cc1c(-c2ccccc2)ccnc1/C=N/NS(=O)(=O)c1ccccc1`, the growth inhibition in assay [1] (setting [7]) was 0%; in assay [1] (setting [8]), -4%; in assay [1] (at 50.0 µM), 42%; in assay [2] (setting [7]), -1%; in assay [2] (setting [8]), 15%; in assay [2] (at 50.0 µM) it was 22.9%. Further, the growth inhibition in assay [3] (setting [7]) is 4%; in assay [3] (setting [8]), 38%; in assay [3] (at 50.0 µM), 82% (active); in assay [4] (setting [7]) it was -3%; in assay [4] (setting [8]), -6%; in assay [4] (at 50.0 µM), 35.3%. Further, the growth inhibition is -8% in assay [5] (setting [7]); -3% in assay [5] (setting [8]); 39.1% in assay [5] (at 50.0 µM); -3% in assay [6] (setting [7]); 28% in assay [6] (setting [8]); 52.2% in assay [6] (at 50.0 µM).
